Potency data for 20 compounds are collected here from PubChem BioAssay (NCATS).

Records with an inconclusive call do not appear. Calls of active or inactive are those of the source. Calls come from the whole dose curve; as a rule, active = well fitted cell-killing curve with a large enough effect; inconclusive = small, poorly fitted or top-dose-only effect, or effect the other way; inactive = no such curve, though single readings can be large or run the other way.

Assay [1] is described as follows: Quantitative High-Throughput drug screen in 47 multiple myeloma cell lines against the NCATS MIPE library collection: U266_ATCC cell viability assay (AID 1919864). Note: nearly all actives have a fitted effect of over 35% in size. Note: potency is the fitted concentration of half-maximal effect. An outline of the steps:
(§1)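 Cells were exposed to library compounds for 48 hours, after which ATP was measured by CellTiter-Glo. Signal was taken as median relative luminescence units.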

Assay [2] is described as follows: Quantitative High-Throughput drug screen in 47 multiple myeloma cell lines against the NCATS MIPE library collection: XG1_PLB cell viability assay (AID 1919866). Note: nearly all actives have a fitted effect of over 35% in size. Note: potency is the fitted concentration of half-maximal effect. An outline of the steps: as §1
A short description of assay [3]: Quantitative High-Throughput drug screen in 47 multiple myeloma cell lines against the NCATS MIPE library collection: VP6_DJ cell viability assay (AID 1919867). Note: nearly all actives have a fitted effect of over 40% in size. Note: potency is the fitted concentration of half-maximal effect. An outline of the steps:
as §1

Assay [4] is described as follows: Quantitative High-Throughput drug screen in 47 multiple myeloma cell lines against the NCATS MIPE library collection: PE2_PLB cell viability assay (AID 1919869). Note: nearly all actives have a fitted effect of over 35% in size. Note: potency is the fitted concentration of half-maximal effect. An outline of the steps:
as §1

A short description of assay [5]: Quantitative High-Throughput drug screen in 47 multiple myeloma cell lines against the NCATS MIPE library collection: PCM6_Riken cell viability assay (AID 1919870). Note: nearly all actives have a fitted effect of over 30% in size. Note: potency is the fitted concentration of half-maximal effect. An outline of the steps:
as §1

A short description of assay [6]: Quantitative High-Throughput drug screen in 47 multiple myeloma cell lines against the NCATS MIPE library collection: RPMI8226_ATCC cell viability assay (AID 1919871). Note: nearly all actives have a fitted effect of over 30% in size. Note: potency is the fitted concentration of half-maximal effect. An outline of the steps: as §1
Assay [7] in a line: Quantitative High-Throughput drug screen in 47 multiple myeloma cell lines against the NCATS MIPE library collection: XG6_PLB cell viability assay (AID 1919865). Note: nearly all actives have a fitted effect of over 40% in size. Note: potency is the fitted concentration of half-maximal effect. An outline of the steps:
as §1

Assay [8] is described as follows: Quantitative High-Throughput drug screen in 47 multiple myeloma cell lines against the NCATS MIPE library collection: OPM2_DSMZ cell viability assay (AID 1919872). Note: nearly all actives have a fitted effect of over 30% in size. Note: potency is the fitted concentration of half-maximal effect. An outline of the steps:
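Approved and investigational drugs from MIPE 4.0 were added by pin tool to 500 cells per well. After 48 hours at 37C, ATP-based CellTiter-Glo luminescence indicated remaining viability.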

Assay [9] is described as follows: Quantitative High-Throughput drug screen in 47 multiple myeloma cell lines against the NCATS MIPE library collection: UTMC2_PLB cell viability assay (AID 1919868). Note: nearly all actives have a fitted effect of over 55% in size. As to conditions: CellTiter-Glo ATP luminescence, 48 h; viability (% of DMSO control): at 45.8 µM (top of the series). An outline of the steps: as §1
A general note: Cellular ATP, detected with luciferase, serves as a proxy for viable cell number.

Take `CCOC(=O)[C@H](CCc1ccccc1)N[C@@H](C)C(=O)N1CCCC1C(=O)O` (stereo partly specified): the Potency is 20.9 µM (active) in assay [1], 23.5 µM (active) in [2], 20.9 µM (active) in [3] and 26.4 µM (active) in assay [5]. Moreover, the Potency entry in [4] and in assay [6] was “inactive” each time.
With `CCNC(=O)[C@H]1O[C@@H](n2cnc3c(N)nc(NCCc4ccc(CCC(=O)O)cc4)nc32)[C@H](O)[C@H]1O`, the Potency in [1] was 0.118 µM (active); in assay [4], 0.0469 µM (active). Moreover, the Potency result in assay [2] and in [6] was “inactive” throughout.
Turning to `CC(=O)Nc1cccc(-n2c(=O)n(C3CC3)c(=O)c3c(Nc4ccc(I)cc4F)n(C)c(=O)c(C)c32)c1`, the Potency in assay [1] was 1.48 µM (active); in [2] it was 0.0418 µM (active); in assay [4] it was 0.296 µM (active); in [6] it was 1.66 µM (active).
`Nc1ncnc2c1ncn2[C@@H]1O[C@H](CO)[C@@H](O)[C@@H]1O`: the Potency is 7.43 µM (active) in [1], 0.935 µM (active) in assay [2] and 0.166 µM (active) in assay [3]. The Potency result in [6] is “inactive”.
Consider `NCC1CCC(C(=O)O)CC1` (stereo unspecified), for which the Potency in assay [1] was 5.9 µM (active). In addition, the Potency result in [7], in [4], in [5], in assay [6] and in [8] was “inactive” each time.
`c1ccc(-c2oc3ncnc(NC[C@@H]4CCCO4)c3c2-c2ccccc2)cc1`: the Potency is 16.6 µM (active) in assay [1], 10.5 µM (active) in assay [7], 16.6 µM (active) in assay [4] and 23.5 µM (active) in [6].
For the compound `CCN1C[C@H](C)n2c(c(O)c3c(=O)n(Cc4ccc(F)c(Cl)c4)nc(C(=O)NC)c32)C1=O`, the Potency entry in assay [1], in [7], in assay [9], in [4] and in assay [8] was “inactive” in each case.
`COc1cc2c(cc1OC)[C@@H]1Cc3ccc(OC)c(OC)c3CN1CC2`: the Potency in assay [1] was 11.8 µM (active); in assay [6], 18.7 µM (active). For the same compound, the Potency result in assay [2] is “inactive”.
For the compound `OCCn1cc(-c2ccc3c(c2)CCC3=NO)c(-c2ccncc2)n1`, the Potency in assay [1] is 23.5 µM (active); in assay [3] it was 16.6 µM (active). For the same compound, in assay [8], the Potency entry was “inactive”.
As to `CC1CNc2c(cccc2S(=O)(=O)N[C@@H](CCCN=C(N)N)C(=O)N2CC[C@@H](C)C[C@@H]2C(=O)O)C1` (stereo partly specified), the Potency entry in [1], in assay [2], in assay [9], in assay [4], in [6] and in assay [8] was “inactive” each time.
Consider `CC1(C)OC2CC3C4CC(F)C5=CC(=O)C=CC5(C)C4C(O)CC3(C)[C@]2(C(=O)CO)O1` (stereo partly specified), for which the Potency result in [1], in assay [2], in assay [9], in assay [5] and in assay [8] was “inactive” throughout. For the same compound, the Potency in [3] was 3.32 µM (active); in assay [6] it was 0.0118 µM (active).
Regarding `CC(=O)OCC(=O)[C@@]12OC(C)(C)O[C@H]1C[C@H]1[C@@H]3C[C@H](F)C4=CC(=O)C=C[C@]4(C)[C@@]3(F)[C@@H](O)C[C@@]12C`, the Potency result in assay [1] and in assay [7] was “inactive” throughout. Further, the Potency in assay [6] is 0.0083 µM (active).
`Cc1csc(-c2nnc(Nc3ccc(Oc4ncccc4-c4ccnc(N)n4)cc3)c3ccccc23)c1`: the figures for the Potency in assay [1], in [2] and in assay [5] were 23.5 µM (active), 0.469 µM (active) and 20.9 µM (active), respectively.
In the case of `CCCCCCCCCCCCCCCC(=O)O[C@H]1[C@@H](O)[C@@H](O)[C@@H]([C@H](NC(=O)[C@@H]2C[C@@H](CCC)CN2C)[C@H](C)Cl)O[C@@H]1SC`, the results for the Potency in assay [1], in assay [4] and in [6] were 18.7 µM (active), 10.5 µM (active) and 3.32 µM (active), respectively. For the same compound, the Potency entry in assay [2], in assay [3], in [5] and in assay [8] was “inactive” throughout.
Regarding `COc1cc(N2CCN(C)CC2)ccc1Nc1nc(N)c(C(=O)c2c(Cl)cccc2Cl)s1`, the Potency in assay [1] was 18.7 µM (active); in [2], 23.5 µM (active). Further, the Potency result in assay [6] is “inactive”.
With `CCOC(=O)[C@H]1O[C@H]1C(=O)N[C@@H](CC(C)C)C(=O)NCCC(C)C`, the figures for the Potency in assay [1], in assay [7] and in [5] were 10.5 µM (active), 6.62 µM (active) and 5.9 µM (active), respectively. Besides, the Potency entry in [4] and in assay [8] was “inactive” throughout.
On to `COc1cccc(OC)c1-c1cc(C(=O)NC2(C(=O)O)C3CC4CC(C3)CC2C4)nn1-c1ccnc2cc(Cl)ccc12` (stereo unspecified), for which the Potency result in assay [7], in assay [2], in assay [3], in assay [9], in [4] and in assay [6] was “inactive” throughout.
On to `CCCCC(C=O)NC(=O)C(CC(C)C)NC(=O)OCc1ccccc1` (stereo unspecified), for which the Potency result in assay [7], in [2] and in assay [3] was “inactive” in each case. Moreover, the Potency in [8] was 14.8 µM (active).
On to `CC=C(C(=CC)c1ccc(O)cc1)c1ccc(O)cc1`, for which the Potency in assay [7] was 18.7 µM (active); in assay [2], 16.6 µM (active); in assay [3] it was 18.7 µM (active); in assay [4] it was 20.9 µM (active); in [5], 20.9 µM (active); in assay [8], 18.7 µM (active).
`CC(C)(F)C[C@H](N[C@@H](c1ccc(-c2ccc(S(C)(=O)=O)cc2)cc1)C(F)(F)F)C(=O)NC1(C#N)CC1`: the Potency result in assay [7], in [2], in assay [3], in assay [5] and in assay [8] was “inactive” in each case. The figures for the Potency in assay [4] and in [6] were 6.62 µM (active) and 20.9 µM (active), respectively.
